Most compounds without a hit are left out; they make up all but 3.9% or so of the library.
3CLpro inhibitor: SARS-CoV 3CLpro protease inhibition; P0C6X7; recombinant SARS-CoV 3CLpro, quenched FRET peptide cleavage; inhibition, % at 6 µM; 290,000 tested, 0.14% active; in the data active = inhibition above about 12%
FBA Mtb inh: inhibitors of M. tuberculosis fructose-bisphosphate aldolase; P9WQA3; purified M. tuberculosis FBA, fluorescence read-out; inhibition, % at 1 µM; 360,000 tested, 2.3% active; AID 588726;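 note: 0% = vehicle and 100% = reference inhibitor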
Target sequence (P9WQA3 whole entry, looked up): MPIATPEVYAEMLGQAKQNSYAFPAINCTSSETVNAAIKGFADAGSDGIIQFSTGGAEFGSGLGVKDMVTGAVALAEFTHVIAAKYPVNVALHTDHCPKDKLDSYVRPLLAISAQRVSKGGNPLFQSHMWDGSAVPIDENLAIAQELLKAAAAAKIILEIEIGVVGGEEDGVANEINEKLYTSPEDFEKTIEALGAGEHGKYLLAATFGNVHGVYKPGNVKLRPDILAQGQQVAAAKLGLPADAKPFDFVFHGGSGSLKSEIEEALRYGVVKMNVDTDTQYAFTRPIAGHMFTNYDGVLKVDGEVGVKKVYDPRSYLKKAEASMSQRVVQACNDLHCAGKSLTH
GDH-TPI counter-1: GDH-TPI coupled enzyme inhibition counter-screen; GDH-TPI coupled enzyme counterscreen, NADH absorbance; inhibition, % at 4.8 µM; 360,000 tested, 1.2% active; AID 588335; in the data active = inhibition above about 30%;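 note: 0% = DMSO wells and 100% = wells lacking the enzyme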
PrPC surface inh: inhibitors of human cell surface prion protein PrPC | TR-FRET read-out | 370,000 tested, 0.43% active | P04156 | inhibition, % at 13.8 µM | AID 720596; in the data active = inhibition above about 24%; note: 0% = median of the test wells and 100% = reference compound wells
BH1578 lux ind: quorum light induction in luxS cqsA deficient V. cholerae; V. cholerae BH1578 lux reporter, luminescence, 6 h; activation, % at 18.7 µM; AID 588436; 350,000 tested, 0.16% active; in the data active = activation mostly above about 9.7%, no sharp cut-off
Mtb FBA inh conf: Mtb FBA inhibition, confirmed. shares compounds with FBA Mtb inh. purified M. tuberculosis FBA, fluorescence read-out. inhibition, % at 1 µM. 5,600 tested, 78% active. AID 651616;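 note: 0% = vehicle wells and 100% = reference inhibitor wells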
GDH-TPI counter-2: counter-screen for M. tuberculosis FBA inhibitors: GDH-TPI coupled enzyme inhibition | shares compounds with FBA Mtb inh | GDH-TPI coupled enzyme counterscreen, fluorescence | inhibition, % at 1 µM | 5,600 tested, 81% active | AID 652141; in the data active = inhibition above about 10%
An asterisk follows results filed as active; i = inactive; x = no result given; + = active, no number. Cut-off read from the data, not from the text of the source, unless noted: active = inhibition above about 27%; inactive = the rest.

SMILES	3CLpro inhibitor	FBA Mtb inh	GDH-TPI counter-1	PrPC surface inh	BH1578 lux ind	Mtb FBA inh conf	GDH-TPI counter-2
COC(=O)C1(C)Nc2ccccc2C(=O)N1c1ccccc1C (stereo unspecified)	-1	52*	16	-5	0	102*	71*
O=C(/C=C/[C@H]1O[C@@H](n2ccc(=O)[nH]c2=O)[C@H](O)[C@@H]1O)NCCN1CCOCC1	x	-2	x	-6	x	x	x
COCCN(C(=O)COC(=O)c1ccc(Cl)s1)c1c(N)n(Cc2ccccc2)c(=O)[nH]c1=O	x	-1	1	-10	-2	x	x
COc1cccc(COc2ccc3c(C)cc(=O)oc3c2)c1	1	4	12	0	0	x	x
O=C(CN1CCCCCC1)NCC1CCCO1 (stereo unspecified)	-4	97*	-3	-1	-1	80*	73*
Cc1ccc(-c2cc(C(=O)NCCCN3CCCC3)c3ccccc3n2)cc1C	-5	35*	10	-17	i	95*	57*
COc1cc(NC(=O)CSc2ccc3c(c2)OCCO3)cc(OC)c1OC	-1	1	-3	5	i	x	x
Cc1cc(N2CCOCC2)ccc1/C=C1\NC(=O)N(CC(=O)Nc2ccc(F)cc2)C1=O	-3	-3	22	-18	-1	x	x
Cn1nnnc1SCC(=O)Nc1nn(-c2ccccc2)nc1C(N)=O	3	28*	3	9	0	132*	89*
O=C(NC1CCSC1)c1cccc(Cl)c1 (stereo unspecified)	4	-3	2	-4	i	x	x
COC(=O)C(C)Oc1ccc(-c2nccc(-c3ccc(F)cc3)n2)cc1 (stereo unspecified)	2	2	-7	-1	i	x	x
c1ccc(-c2nc3ccccc3[nH]2)cc1	-6	11	4	3	i	x	x
Cc1ccc(Oc2ccc(NC(=O)CSc3n[nH]c(N)n3)cc2)cc1	-2	32*	11	4	-3	-1	-3
CNC(=O)c1cc2cc(OC)ccc2oc1=O	-1	59*	-1	x	3	14	-4
Cc1ccc(-c2cc(-c3ccccc3)cc(-c3ccccc3)[n+]2-c2ccc(C(=O)O)cc2)cc1	x	29*	26	-11	-1	49*	46*
COC(=O)[C@H](C)N(CCc1cn(Cc2ccccc2)nn1)S(=O)(=O)c1ccccc1Br	x	x	x	2	x	x	x
COc1cc(/C=N/Nc2cc(C)nc(N)n2)ccc1O	-3	-1	19	-3	i	x	x
Cc1cccn2c(=O)c3cc(C(=O)NCC(C)C)sc3nc12	-3	20	10	-12	1	x	x
C=CCN1C(=O)[C@]2(c3ccccc31)C1CCCC=C1C(C#N)=C(N)C2(C#N)C#N (stereo partly specified)	-6	-2	12	-7	i	x	x
COC(=O)C1=C(c2cccc(OCc3ccccc3)c2)C[C@@H]2CC[C@H]1N2C(=O)NCCOc1ccccc1Cl	x	0	7	9	i	x	x
COc1ccc2oc(C(=O)OCC(=O)Nc3ccc(C(=O)N(C)C)cc3)c(C)c2c1	3	28*	9	-3	i	44*	44*
CN(C)C1CN(Cc2cn(Cc3cccc(C(F)(F)F)c3)nn2)S(=O)(=O)C1 (stereo unspecified)	x	x	x	2	x	x	x
Cc1nn(-c2ccccc2)c2sc(C(=O)NCCc3ccccc3)cc12	x	x	x	0	x	x	x
CC(C)c1ccc(CC(=O)N2CCC2(C)C(=O)NS(=O)(=O)c2cccc(C#N)c2)cc1 (stereo unspecified)	x	-1	4	3	i	x	x
COCCNC(=O)C(c1ccc(F)cc1)N(C(=O)CCC(=O)Nc1nccs1)c1ccc(C)cc1 (stereo unspecified)	-1	2	8	9	0	x	x
SMILES	3CLpro inhibitor	FBA Mtb inh	GDH-TPI counter-1	PrPC surface inh	BH1578 lux ind	Mtb FBA inh conf	GDH-TPI counter-2
CCN(CC)C(=O)c1ccc2nc(-c3ccccc3)c(-c3ccccc3)nc2c1	3	48*	12	-3	0	49*	40*
O=C(NC(NNc1ccc([N+](=O)[O-])cc1)(C(F)(F)F)C(F)(F)F)c1ccccc1Cl	2	-1	5	1	0	x	x
CCOc1ccc(/C=N/NC(=S)NC2CC3CC2C2C=CCC32)cc1 (stereo unspecified)	-3	4	6	-5	0	x	x
CCOC(=O)c1ccc(/C=N/O)[n+](Cc2ccccc2)c1	-1	-1	25	0	-1	x	x
CC1CC(C)CN(C(=O)Cn2cc(C=O)c3ccccc32)C1 (stereo unspecified)	-5	1	12	0	0	x	x
CC(C)c1ccc(CN(C)CC(O)c2ccccc2)cc1 (stereo unspecified)	6	1	6	-11	1	x	x
O=c1c2ccccc2nc2n1CCN2Cc1ccc(Cl)cc1	3	34*	10	x	i	192*	170*
O=C1CC(C(=O)Nc2ccccc2)C2(CCCCC2)O1 (stereo unspecified)	-1	50*	2	9	1	3	-4
Cc1ccc(-c2cc(C(=O)NCCCN3CCOCC3)c3ccccc3n2)cc1C	-3	66*	7	-1	0	70*	70*
COc1ccc(CCNC(=O)C(=O)c2cn(CC(=O)N3CCOCC3)c3ccccc23)cc1OC	-4	27*	12	2	-1	+	+
c1ccc(CNc2nc(NCCc3ccncc3)c3sccc3n2)cc1	x	3	14	16	-1	x	x
C=C[C@@H]1c2cc(C)ccc2N(S(=O)(=O)c2ccc(C)cc2)[C@H](c2ccccc2C(F)(F)F)C1(C#N)C#N	x	1	7	-5	0	x	x
CS(=O)(=O)c1cccc(C(=O)Nc2ccccc2Cc2ccccc2)c1	1	58*	14	0	-1	48*	0
O=C(NCc1ccccc1)N(Cc1cc2cc3c(cc2[nH]c1=O)OCCO3)CC1CCCO1 (stereo unspecified)	5	28*	12	3	2	54*	52*
COc1ccc(-n2c(N)c(C(=O)NCc3ccco3)c3nc4ccccc4nc32)cc1	-1	98*	32*	-25	1	44*	41*
CCCC(=O)Nc1ccc2c(c1)C(=O)N(CCC(=O)O)C2=O	0	41*	14	-4	-2	116*	89*
Cc1ccc2cc(C#N)c(NCCNC(=O)C3CC3)nc2c1C	-1	32*	-2	9	0	133*	111*
CC(Oc1ccc2ccc(=O)oc2c1)C(=O)NCC1CCC(C(=O)O)CC1 (stereo unspecified)	-2	24	27	-1	0	x	x
COCCN(C(=O)COC(=O)c1ccccc1NCc1ccco1)c1c(N)n(Cc2ccccc2)c(=O)[nH]c1=O	x	81*	11	-9	-1	151*	118*
COc1cc(/C=C2\COC/C(=C\c3ccc(O)c(OC)c3)C2=O)ccc1O	1	-11	30	0	i	x	x
